Measurements from paper PMC7862700, “An all-to-all approach to the identification of sequence-specific readers for epigenetic DNA modifications on cytosine”.

How the values were obtained:
Experiment in all cases: DAPPL (digital affinity profiling via proximity ligation, sequencing); 10 mM Tris-HCl pH 7.5, 50 mM NaCl, 1 mM DTT, 4% glycerol, room temperature, 30 min; GST-TFs on glutathione beads, 16-mer random dsDNA library, 0.1% formaldehyde crosslink after washing; high values mean tight binding
[1] = target: ETV5 (Homo sapiens, UniProt P41161 1-510); conditions: protein: recombinant; tags: N-terminal GST; dsDNA, one strand shown
Chain of ETV5 (P41161 whole entry, the tested form may be a part): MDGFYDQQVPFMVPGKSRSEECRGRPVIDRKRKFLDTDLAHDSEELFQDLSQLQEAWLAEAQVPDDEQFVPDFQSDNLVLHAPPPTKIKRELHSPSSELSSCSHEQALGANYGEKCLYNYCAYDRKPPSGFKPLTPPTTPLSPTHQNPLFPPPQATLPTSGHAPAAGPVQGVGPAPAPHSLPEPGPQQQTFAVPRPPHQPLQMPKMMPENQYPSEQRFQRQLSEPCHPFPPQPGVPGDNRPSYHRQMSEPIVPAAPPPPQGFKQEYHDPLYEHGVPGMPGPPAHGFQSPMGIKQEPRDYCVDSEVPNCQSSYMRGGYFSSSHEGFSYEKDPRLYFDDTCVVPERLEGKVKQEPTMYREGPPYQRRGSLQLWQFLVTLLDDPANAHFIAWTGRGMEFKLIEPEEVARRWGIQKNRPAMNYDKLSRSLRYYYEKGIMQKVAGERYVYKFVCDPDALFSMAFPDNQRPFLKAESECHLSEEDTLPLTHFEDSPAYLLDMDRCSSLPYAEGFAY
Procedure, shortened: (§1)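 Sequencing on an Illumina NextSeq500 followed washing, crosslinking with 0.1% formaldehyde, proximity ligation (BsaI/T4 ligase, 1 h, 37 °C) and PCR amplification of pools that had been incubated for 30 min at room temperature with 200 nmole of a random double-stranded 16-mer DNA library in Tris/NaCl/DTT/glycerol buffer. Each pool held DNA-barcoded human transcription factors, expressed in yeast as GST fusions and captured on glutathione beads, plus a tag-only sample. Binding signal is a hexamer's read frequency for a factor divided by its frequency in the tag-only sample.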

[2] = target: HSF1 (Homo sapiens, UniProt Q00613 1-529); conditions: protein: recombinant; tags: N-terminal GST; chain copies: 3; dsDNA, one strand shown
Chain of HSF1 (Q00613 whole entry): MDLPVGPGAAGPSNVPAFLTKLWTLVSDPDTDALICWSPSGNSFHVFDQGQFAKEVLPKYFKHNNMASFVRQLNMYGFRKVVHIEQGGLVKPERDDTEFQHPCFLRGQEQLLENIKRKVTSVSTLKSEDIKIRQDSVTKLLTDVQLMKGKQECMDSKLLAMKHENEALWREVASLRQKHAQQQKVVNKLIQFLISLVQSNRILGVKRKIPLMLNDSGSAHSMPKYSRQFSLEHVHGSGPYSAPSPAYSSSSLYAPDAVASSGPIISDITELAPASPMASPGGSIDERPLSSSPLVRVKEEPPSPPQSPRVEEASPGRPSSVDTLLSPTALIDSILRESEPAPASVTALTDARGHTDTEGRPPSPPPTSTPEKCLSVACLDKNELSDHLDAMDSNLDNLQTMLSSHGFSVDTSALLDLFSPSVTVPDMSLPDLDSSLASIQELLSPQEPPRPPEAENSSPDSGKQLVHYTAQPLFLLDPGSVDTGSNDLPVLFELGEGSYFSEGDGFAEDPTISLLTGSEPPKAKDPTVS
Procedure, shortened: as §1

[3] = target: T1, SPIC (Homo sapiens, UniProt Q8N5J4 1-248); conditions: protein: recombinant; tags: N-terminal GST; dsDNA, one strand shown
T1 sequence: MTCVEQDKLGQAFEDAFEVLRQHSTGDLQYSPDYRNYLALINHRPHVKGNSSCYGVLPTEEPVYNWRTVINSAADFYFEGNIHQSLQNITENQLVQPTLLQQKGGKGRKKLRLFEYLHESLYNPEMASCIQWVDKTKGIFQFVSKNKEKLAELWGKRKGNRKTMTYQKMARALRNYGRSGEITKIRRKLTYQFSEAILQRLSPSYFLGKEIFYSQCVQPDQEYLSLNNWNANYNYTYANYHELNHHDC
Procedure, shortened: as §1

[4] = target: ELF4 (Homo sapiens, UniProt Q99607 1-663); conditions: protein: recombinant; tags: N-terminal GST; dsDNA, one strand shown
Chain of ELF4 (Q99607 whole entry): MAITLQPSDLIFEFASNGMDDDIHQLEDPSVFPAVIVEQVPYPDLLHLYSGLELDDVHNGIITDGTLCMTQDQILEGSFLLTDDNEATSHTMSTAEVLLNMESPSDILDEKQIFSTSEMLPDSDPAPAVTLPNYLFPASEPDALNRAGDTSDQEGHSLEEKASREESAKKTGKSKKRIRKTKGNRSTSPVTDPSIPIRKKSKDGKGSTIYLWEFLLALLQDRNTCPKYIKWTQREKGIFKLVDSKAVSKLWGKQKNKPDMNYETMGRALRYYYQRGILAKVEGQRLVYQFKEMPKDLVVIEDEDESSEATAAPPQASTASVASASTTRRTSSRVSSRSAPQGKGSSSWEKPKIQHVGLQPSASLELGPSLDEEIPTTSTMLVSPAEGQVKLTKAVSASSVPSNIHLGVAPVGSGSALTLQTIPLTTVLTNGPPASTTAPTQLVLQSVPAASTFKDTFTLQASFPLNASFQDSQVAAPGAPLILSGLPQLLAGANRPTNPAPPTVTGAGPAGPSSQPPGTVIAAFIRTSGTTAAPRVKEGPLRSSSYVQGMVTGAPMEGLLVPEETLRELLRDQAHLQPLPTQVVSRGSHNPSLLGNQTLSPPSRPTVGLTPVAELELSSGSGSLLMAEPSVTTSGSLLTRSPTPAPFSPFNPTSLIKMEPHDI
Procedure, shortened: as §1

[5] = target: T2, ELK4 (Homo sapiens, UniProt P28324-2 1-405); conditions: protein: recombinant; tags: N-terminal GST; dsDNA, one strand shown
T2 sequence: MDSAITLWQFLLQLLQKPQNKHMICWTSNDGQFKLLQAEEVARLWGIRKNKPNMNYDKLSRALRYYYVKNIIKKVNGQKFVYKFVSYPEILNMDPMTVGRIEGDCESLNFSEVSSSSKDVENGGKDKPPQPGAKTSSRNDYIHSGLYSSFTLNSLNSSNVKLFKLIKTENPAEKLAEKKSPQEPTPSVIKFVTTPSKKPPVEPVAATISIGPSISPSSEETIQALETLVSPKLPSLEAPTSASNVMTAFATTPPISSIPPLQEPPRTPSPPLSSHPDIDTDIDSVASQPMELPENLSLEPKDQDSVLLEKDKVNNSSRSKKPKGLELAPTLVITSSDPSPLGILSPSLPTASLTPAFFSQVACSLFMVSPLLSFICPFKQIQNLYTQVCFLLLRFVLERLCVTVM
Procedure, shortened: as §1

[6] = target: T3, ETV2 (Homo sapiens, UniProt O00321 1-342); conditions: protein: recombinant; tags: N-terminal GST; dsDNA, one strand shown
T3 sequence: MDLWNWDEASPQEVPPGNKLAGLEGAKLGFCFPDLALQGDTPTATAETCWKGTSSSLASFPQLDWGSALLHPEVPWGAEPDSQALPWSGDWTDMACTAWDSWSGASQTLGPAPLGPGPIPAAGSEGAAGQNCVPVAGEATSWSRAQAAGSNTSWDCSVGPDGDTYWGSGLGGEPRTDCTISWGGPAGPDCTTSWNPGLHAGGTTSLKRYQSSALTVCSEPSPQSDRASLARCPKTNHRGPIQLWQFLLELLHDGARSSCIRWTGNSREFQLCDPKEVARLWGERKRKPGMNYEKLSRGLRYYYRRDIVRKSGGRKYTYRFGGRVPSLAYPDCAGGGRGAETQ
Procedure, shortened: as §1

[7] = target: T4, ELF3 (Homo sapiens, UniProt P78545 1-371); conditions: protein: recombinant; tags: N-terminal GST; dsDNA, one strand shown
T4 sequence: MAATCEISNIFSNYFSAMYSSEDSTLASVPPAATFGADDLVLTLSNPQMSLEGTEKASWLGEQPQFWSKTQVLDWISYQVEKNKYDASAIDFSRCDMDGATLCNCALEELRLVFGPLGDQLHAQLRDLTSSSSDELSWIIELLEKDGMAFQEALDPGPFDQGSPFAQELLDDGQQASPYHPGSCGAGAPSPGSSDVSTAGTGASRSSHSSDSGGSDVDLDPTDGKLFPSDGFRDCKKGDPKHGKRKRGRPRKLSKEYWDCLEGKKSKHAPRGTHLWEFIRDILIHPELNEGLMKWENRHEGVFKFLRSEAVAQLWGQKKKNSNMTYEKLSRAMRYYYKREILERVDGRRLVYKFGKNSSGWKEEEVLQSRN
Procedure, shortened: as §1

[8] = target: CRX (Homo sapiens, UniProt O43186 1-299); conditions: protein: recombinant; tags: N-terminal GST; dsDNA, one strand shown
Chain of CRX (O43186 whole entry): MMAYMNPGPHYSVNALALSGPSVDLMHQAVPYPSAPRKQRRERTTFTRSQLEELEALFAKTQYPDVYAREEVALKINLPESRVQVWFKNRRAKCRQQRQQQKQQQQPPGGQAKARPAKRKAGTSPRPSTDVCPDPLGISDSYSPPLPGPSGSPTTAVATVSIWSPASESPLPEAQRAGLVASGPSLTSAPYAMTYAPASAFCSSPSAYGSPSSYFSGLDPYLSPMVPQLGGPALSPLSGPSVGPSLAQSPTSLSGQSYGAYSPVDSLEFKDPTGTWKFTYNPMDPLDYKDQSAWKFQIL
Procedure, shortened: as §1

[9] = target: T5, ERF (Homo sapiens, UniProt P50548 1-548); conditions: protein: recombinant; tags: N-terminal GST; dsDNA, one strand shown
T5 sequence: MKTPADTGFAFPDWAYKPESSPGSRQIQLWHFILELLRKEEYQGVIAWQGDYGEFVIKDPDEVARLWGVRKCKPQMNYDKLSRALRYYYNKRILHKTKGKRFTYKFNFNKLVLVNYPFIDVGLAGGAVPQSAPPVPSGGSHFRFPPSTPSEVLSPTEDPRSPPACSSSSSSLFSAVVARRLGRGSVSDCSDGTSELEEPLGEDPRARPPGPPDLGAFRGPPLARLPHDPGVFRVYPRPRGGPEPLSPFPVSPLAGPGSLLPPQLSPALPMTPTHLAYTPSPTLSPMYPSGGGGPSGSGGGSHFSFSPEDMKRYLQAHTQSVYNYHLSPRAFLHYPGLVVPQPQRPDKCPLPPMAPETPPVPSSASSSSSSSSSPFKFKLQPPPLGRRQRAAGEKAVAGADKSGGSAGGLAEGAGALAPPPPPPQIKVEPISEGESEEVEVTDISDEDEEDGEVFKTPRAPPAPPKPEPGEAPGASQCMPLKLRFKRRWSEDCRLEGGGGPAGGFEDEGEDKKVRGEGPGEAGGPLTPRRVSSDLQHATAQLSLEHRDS
Procedure, shortened: as §1

[10] = target: T6, ETV3L (Homo sapiens, UniProt Q6ZN32 1-361); conditions: protein: recombinant; tags: N-terminal GST; dsDNA, one strand shown
T6 sequence: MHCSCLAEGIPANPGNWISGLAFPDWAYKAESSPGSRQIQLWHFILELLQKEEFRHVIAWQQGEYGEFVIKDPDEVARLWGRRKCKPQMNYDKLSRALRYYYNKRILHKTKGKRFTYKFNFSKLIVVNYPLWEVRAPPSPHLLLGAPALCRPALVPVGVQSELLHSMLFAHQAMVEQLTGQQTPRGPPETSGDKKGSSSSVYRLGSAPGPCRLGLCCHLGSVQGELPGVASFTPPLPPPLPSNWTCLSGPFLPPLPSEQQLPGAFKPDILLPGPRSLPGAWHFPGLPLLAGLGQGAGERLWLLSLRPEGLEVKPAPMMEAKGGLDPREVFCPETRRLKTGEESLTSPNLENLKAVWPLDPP
Procedure, shortened: as §1

[11] = target: T7, ETS2 (Homo sapiens, UniProt P15036 1-469); conditions: protein: recombinant; tags: N-terminal GST; dsDNA, one strand shown
T7 sequence: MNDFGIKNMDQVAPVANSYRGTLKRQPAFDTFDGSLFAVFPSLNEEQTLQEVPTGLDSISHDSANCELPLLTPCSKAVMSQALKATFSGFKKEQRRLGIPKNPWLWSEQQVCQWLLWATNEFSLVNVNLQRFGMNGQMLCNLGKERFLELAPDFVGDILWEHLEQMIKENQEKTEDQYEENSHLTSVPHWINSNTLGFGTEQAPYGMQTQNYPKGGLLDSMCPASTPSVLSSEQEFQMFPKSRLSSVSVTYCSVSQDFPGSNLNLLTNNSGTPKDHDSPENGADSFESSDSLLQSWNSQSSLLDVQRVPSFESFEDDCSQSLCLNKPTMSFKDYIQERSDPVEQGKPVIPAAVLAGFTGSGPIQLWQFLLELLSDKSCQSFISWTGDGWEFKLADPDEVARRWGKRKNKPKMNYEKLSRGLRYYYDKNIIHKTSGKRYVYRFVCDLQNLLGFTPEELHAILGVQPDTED
Procedure, shortened: as §1

[12] = target: T8, SPDEF (Homo sapiens, UniProt O95238 1-335); conditions: protein: recombinant; tags: N-terminal GST; dsDNA, one strand shown
T8 sequence: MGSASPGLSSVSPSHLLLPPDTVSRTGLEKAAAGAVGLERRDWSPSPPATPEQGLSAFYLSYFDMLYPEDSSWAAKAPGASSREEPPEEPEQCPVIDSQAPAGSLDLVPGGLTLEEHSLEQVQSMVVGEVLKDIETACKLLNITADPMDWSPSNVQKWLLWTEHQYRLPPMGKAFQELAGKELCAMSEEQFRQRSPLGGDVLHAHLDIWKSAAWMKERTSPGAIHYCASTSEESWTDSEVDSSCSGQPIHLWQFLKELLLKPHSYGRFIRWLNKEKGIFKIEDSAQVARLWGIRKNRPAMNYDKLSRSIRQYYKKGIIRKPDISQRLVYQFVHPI
Procedure, shortened: as §1

[13] = target: T9, ETV7 (Homo sapiens, UniProt Q9Y603 1-341); conditions: protein: recombinant; tags: N-terminal GST; dsDNA, one strand shown
T9 sequence: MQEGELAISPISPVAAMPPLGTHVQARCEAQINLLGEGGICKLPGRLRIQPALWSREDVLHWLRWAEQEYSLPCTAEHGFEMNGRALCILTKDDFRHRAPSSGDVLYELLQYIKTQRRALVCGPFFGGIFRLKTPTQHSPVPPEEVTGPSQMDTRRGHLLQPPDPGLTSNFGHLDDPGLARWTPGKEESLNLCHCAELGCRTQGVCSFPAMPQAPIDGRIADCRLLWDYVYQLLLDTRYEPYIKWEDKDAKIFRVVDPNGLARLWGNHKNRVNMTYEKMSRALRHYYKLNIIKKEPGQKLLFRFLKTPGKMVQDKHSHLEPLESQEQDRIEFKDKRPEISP
Procedure, shortened: as §1

[14] = target: T10, ETV3 (Homo sapiens, UniProt P41162-2 1-143); conditions: protein: recombinant; tags: N-terminal GST; dsDNA, one strand shown
T10 sequence: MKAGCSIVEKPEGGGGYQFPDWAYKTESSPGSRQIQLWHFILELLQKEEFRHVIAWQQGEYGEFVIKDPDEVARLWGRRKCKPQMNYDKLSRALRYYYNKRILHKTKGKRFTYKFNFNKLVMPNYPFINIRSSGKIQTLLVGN
Procedure, shortened: as §1

[15] = target: T11, FEV (Homo sapiens, UniProt Q99581 1-238); conditions: protein: recombinant; tags: N-terminal GST; dsDNA, one strand shown
T11 sequence: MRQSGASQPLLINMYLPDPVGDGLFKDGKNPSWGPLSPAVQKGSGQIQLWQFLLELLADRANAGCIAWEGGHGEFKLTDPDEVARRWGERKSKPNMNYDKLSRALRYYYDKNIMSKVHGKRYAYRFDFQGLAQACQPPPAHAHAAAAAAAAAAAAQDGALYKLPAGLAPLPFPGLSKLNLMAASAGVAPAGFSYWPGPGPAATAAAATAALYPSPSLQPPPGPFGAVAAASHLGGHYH
Procedure, shortened: as §1

[16] = target: ETV1 (Homo sapiens, UniProt P50549 1-477); conditions: protein: recombinant; tags: N-terminal GST; dsDNA, one strand shown
Chain of ETV1 (P50549 whole entry): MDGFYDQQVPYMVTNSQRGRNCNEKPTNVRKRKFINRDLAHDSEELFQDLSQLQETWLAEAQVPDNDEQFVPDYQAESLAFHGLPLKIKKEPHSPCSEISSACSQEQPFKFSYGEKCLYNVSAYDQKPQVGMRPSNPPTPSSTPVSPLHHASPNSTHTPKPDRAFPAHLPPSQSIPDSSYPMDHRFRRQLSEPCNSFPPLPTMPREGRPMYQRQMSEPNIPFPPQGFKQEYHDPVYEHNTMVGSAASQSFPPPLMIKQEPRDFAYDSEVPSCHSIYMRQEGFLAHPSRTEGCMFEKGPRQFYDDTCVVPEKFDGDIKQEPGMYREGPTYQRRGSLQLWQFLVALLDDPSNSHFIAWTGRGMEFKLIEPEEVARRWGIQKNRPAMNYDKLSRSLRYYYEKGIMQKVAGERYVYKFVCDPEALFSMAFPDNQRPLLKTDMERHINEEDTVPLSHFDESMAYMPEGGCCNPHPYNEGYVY
Procedure, shortened: as §1

[17] = target: T12, ELF5 (Homo sapiens, UniProt Q9UKW6-2 1-255); conditions: protein: recombinant; tags: N-terminal GST; dsDNA, one strand shown
T12 sequence: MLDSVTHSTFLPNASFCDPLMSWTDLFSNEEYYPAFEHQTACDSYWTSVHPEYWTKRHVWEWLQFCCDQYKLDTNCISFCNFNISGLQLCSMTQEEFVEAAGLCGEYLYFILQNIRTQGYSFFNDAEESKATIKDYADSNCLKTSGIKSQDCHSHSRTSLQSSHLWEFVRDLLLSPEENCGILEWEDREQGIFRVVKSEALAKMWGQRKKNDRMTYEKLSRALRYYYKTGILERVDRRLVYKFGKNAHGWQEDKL
Procedure, shortened: as §1

[18] = target: ETV6 (Homo sapiens, UniProt P41212 1-452); conditions: protein: recombinant; tags: N-terminal GST; dsDNA, one strand shown
Chain of ETV6 (P41212 whole entry): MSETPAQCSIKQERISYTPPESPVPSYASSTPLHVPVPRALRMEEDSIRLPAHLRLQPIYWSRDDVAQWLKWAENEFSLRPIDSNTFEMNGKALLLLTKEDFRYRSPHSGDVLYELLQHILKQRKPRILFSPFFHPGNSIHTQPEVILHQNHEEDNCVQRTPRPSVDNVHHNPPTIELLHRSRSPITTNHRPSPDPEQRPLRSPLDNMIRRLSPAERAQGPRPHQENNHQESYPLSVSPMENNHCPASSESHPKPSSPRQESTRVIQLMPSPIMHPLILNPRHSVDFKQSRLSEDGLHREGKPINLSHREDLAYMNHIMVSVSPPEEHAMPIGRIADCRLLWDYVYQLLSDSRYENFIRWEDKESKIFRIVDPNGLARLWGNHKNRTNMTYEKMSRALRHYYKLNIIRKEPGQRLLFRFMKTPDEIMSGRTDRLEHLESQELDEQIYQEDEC
Procedure, shortened: as §1

Row | Sequence | binding signal [1] | binding signal [2] | binding signal [3] | binding signal [4] | binding signal [5] | binding signal [6] | binding signal [7] | binding signal [8] | binding signal [9] | binding signal [10] | binding signal [11] | binding signal [12] | binding signal [13] | binding signal [14] | binding signal [15] | binding signal [16] | binding signal [17] | binding signal [18]
1 | TGATCA | 1.02 fold enrichment (6-mer frequency, TF over GST control) | 1.08 fold enrichment (6-mer frequency, TF over GST control) | 1.16 fold enrichment (6-mer frequency, TF over GST control) | 1.1 fold enrichment (6-mer frequency, TF over GST control) | 1.02 fold enrichment (6-mer frequency, TF over GST control) | 1.1 fold enrichment (6-mer frequency, TF over GST control) | 1.03 fold enrichment (6-mer frequency, TF over GST control) | 1.18 fold enrichment (6-mer frequency, TF over GST control) | 1.15 fold enrichment (6-mer frequency, TF over GST control) | 1.07 fold enrichment (6-mer frequency, TF over GST control) | 1.06 fold enrichment (6-mer frequency, TF over GST control) | 1.05 fold enrichment (6-mer frequency, TF over GST control) | 1.14 fold enrichment (6-mer frequency, TF over GST control) | 1.05 fold enrichment (6-mer frequency, TF over GST control) | – | – | – | –
2 | AAGGAA | 1.35 fold enrichment (6-mer frequency, TF over GST control) | 1.17 fold enrichment (6-mer frequency, TF over GST control) | 1.36 fold enrichment (6-mer frequency, TF over GST control) | 1.25 fold enrichment (6-mer frequency, TF over GST control) | 1.12 fold enrichment (6-mer frequency, TF over GST control) | 1.31 fold enrichment (6-mer frequency, TF over GST control) | 1.66 fold enrichment (6-mer frequency, TF over GST control) | – | 1.23 fold enrichment (6-mer frequency, TF over GST control) | 1.3 fold enrichment (6-mer frequency, TF over GST control) | 1.34 fold enrichment (6-mer frequency, TF over GST control) | 1.22 fold enrichment (6-mer frequency, TF over GST control) | 1.28 fold enrichment (6-mer frequency, TF over GST control) | 1.37 fold enrichment (6-mer frequency, TF over GST control) | 1.19 fold enrichment (6-mer frequency, TF over GST control) | 1.24 fold enrichment (6-mer frequency, TF over GST control) | 2.15 fold enrichment (6-mer frequency, TF over GST control) | 1.41 fold enrichment (6-mer frequency, TF over GST control)
